SW480 rerep: induces DNA re-replication in SW480 colon adenocarcinoma cells; Potency, µM (highest dose often 46.1 µM), inactives show top-dose re-replication activation, actives largely listed as activators; SW480 DNA re-replication, Hoechst DNA content imaging, 48 h; 340,000 tested, 1.8% active; also: potency is read from the fitted curve at half-maximal effect; % of control where 0% means no effect; nearly all actives have a fitted effect of over 55% in size
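Per well, 250 cells were exposed to pinned compound for 48 hr. Nuclear DNA was visualised with Hoechst (40 min, 37 C) and total object intensity recorded by fluorescence scanning.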
ASM inhibitor: blocks human secretory acid sphingomyelinase; placental ASM, HMU-PC fluorogenic substrate, 60 min; Potency, µM (series often up to 57.5 µM), for the others: top-dose activity change, negative = inhibition, hits mostly inhibitors; 340,000 tested, 0.006% active; also: potency is read from the fitted curve at half-maximal effect
Target sequence (P17405 47-631 limits assumed): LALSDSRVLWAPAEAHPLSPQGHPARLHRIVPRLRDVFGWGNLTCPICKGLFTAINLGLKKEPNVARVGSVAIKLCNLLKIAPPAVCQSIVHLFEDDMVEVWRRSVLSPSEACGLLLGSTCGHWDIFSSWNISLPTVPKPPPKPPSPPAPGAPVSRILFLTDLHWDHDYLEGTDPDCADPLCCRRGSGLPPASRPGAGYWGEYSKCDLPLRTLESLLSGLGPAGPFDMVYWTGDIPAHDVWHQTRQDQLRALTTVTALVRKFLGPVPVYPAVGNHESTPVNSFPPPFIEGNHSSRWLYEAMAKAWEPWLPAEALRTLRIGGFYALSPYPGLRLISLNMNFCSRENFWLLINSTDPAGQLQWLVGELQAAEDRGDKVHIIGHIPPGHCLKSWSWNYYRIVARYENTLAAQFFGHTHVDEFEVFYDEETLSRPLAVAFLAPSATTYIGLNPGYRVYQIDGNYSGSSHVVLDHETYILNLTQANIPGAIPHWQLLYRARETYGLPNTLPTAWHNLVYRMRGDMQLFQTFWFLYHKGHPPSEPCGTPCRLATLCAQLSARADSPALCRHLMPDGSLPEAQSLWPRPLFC
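Human placenta-derived ASM preincubated with compound 10 min at room temperature, then reacted with 9 uM (final) fluorogenic HMU-PC substrate for 60 min at 37 C. Stop solution raises pH to 10; fluorescence read at Ex 386/Em 447 nm.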
KB-V1 cytotox: kills drug-selected multidrug resistant KB-V1 cells. KB-V1 MDR cells viability, CellTiter-Glo, 72 h. Potency, µM (doses to about 46.1 µM), usual class: cytotoxic. 400,000 tested, 3.4% active; also: potency is read from the fitted curve at half-maximal effect; % is scaled to controls: 0 for no effect and ±100 for the full control effect; nearly all actives have a fitted effect of over 60% in size
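Cells of the MDR subline KB-V1 are plated, dosed with compound at multiple concentrations, and incubated 72 h at 37 degrees C; CellTiter-Glo is then added and luminescence read after 10 min.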
Giardia kill: kills Giardia lamblia. Giardia lamblia trophozoite viability. 340,000 tested, 0.15% active. activity change, % at 7.66 µM, hits read low. AID 540267; in the data active = activity change below about -80%; inconclusive = between about -30% and that limit;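 also: parasites exposed to compound for two days anaerobically before the ATP read; % is scaled to controls: 0 for no effect and ±100 for the full control effect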
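Anaerobic 48 hrs incubation at 37 deg C of 100 trophozoites/well with test compounds; ATPLite 1-Step luminescence, 15-30 min RT, reports cellular ATP as viability.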
KB-3-1 tox: kills parental KB-3-1 adenocarcinoma cells | KB-3-1 viability, CellTiter-Glo ATP luminescence, 72 h | Potency, µM (series often up to 46.1 µM), hits mostly cytotoxic | 400,000 tested, 1.4% active | AID 1347075; also: potency is read from the fitted curve at half-maximal effect; % is scaled to controls: 0 for no effect and ±100 for the full control effect; nearly all actives have a fitted effect of over 60% in size
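KB-3-1 parental drug-naive adenocarcinoma cells in DMEM/10% FBS, incubated 72 h at 37 C with pin-transferred compounds across a concentration series. Viability by CellTiter-Glo luminescence; concentration-response curves fitted after normalization.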
MCF10A rereplic: inducers of DNA re-replication in MCF 10A breast cells; Potency, µM (highest dose often 46.1 µM), for the others: top-dose activity, positive = re-replication, usual class: activators; 350,000 tested, 2.9% active; MCF 10A DNA re-replication, Hoechst nuclear intensity, 48 h; also: potency is read from the fitted curve at half-maximal effect; % of control where 0% means no effect; nearly all actives have a fitted effect of over 50% in size
Starred values were filed as active, the others as inactive; i = inactive; ? = inconclusive; . = no result shown; [ ] = dose if it differs, or a comment. An excerpt weighted towards active compounds, which were near 6.9% of everything screened. Unless noted, calls follow the shape of the dose curve; as a rule, active = well fitted curve in the direction sought with a large enough effect; inconclusive = small, poorly fitted or top-dose-only effect, or another doubt; inactive = no such curve, though single readings can be large; an effect the other way counts as inactive or inconclusive.

SMILES	SW480 rerep	ASM inhibitor	KB-V1 cytotox	Giardia kill	KB-3-1 tox	MCF10A rereplic
CCCCNC(=O)C1(C)CCCCN1Cc1ccc(OCc2ccccc2)cc1 (centres undefined)	.	.	15µM*	.	?	.
COc1ccc(-c2noc(CC(=O)Nc3cc(OC)ccc3OC)n2)cc1	.	.	i	.	i	.
C=CCn1c(SCc2nc3ccccc3[nH]2)nnc1-c1cccc(OC)c1	-14%	3%	3.7µM*	-8	i	8%
COC(=O)[C@@]12C[C@@H](CC(=O)NCc3cccc(C(F)(F)F)c3)C(=O)N(Cc3cccc4ccccc34)C1=CCC(C)(C)C2	.	.	?	.	i	.
COC(=O)c1ccc(NC(=O)C(=O)NCCc2csc3nc(-c4ccccc4F)nn23)cc1	.	.	i	.	i	.
COc1ccc(S(=O)(=O)N2CCN(c3ccccc3)CC2)cc1-c1noc(C)n1	.	.	.	2	.	.
CC(C(Sc1ccccc1N)c1ccccc1)[N+](=O)[O-] (centres undefined)	10%	-1%	i	-29	12µM*	?
COC(=O)C1=C(N)N(c2ccccc2F)C2=C(C(=O)CC(C)(C)C2)C1c1ccc(OC)c(OC)c1 (centres undefined)	?	7%	4.6µM*	0	?	5%
CCOCCn1c(COc2ccc(C)cc2)nc2ccccc21	104%	0%	16µM*	9	?	19%
Cc1cc2c(cc1C)C(c1ccccc1Br)CC(=O)N2 (centres undefined)	?	-5%	23µM*	-16	18µM*	?
CN(C)c1ccc(/C=C/c2ccnc3ccccc23)cc1	.	.	?	.	12µM*	.
COc1ccc(Nc2nnc(SCC(=O)NC(=O)Nc3ccc4c(c3)OCCO4)s2)cc1	10µM*	-1%	i	-16	i	13µM*
Cc1ccc(NS(=O)(=O)c2ccc(-c3cnc(C4CC4)o3)cc2)c(C)c1	9.2µM*	-29%	2.6µM*	-7	2.1µM*	0.73µM*
COc1ccc(C(=O)N2CCc3c([nH]c4ccccc34)C2C(F)(F)F)cc1 (centres undefined)	-15%	-15%	i	-2	i	27%
N#CCSc1nc(-c2ccccc2)c2cc(Cl)ccc2n1	3%	13%	i	?	i	7%
COc1ccc(OC)c(CN2C(=O)c3ccccc3C2c2nnnn2-c2c(C)cccc2C)c1 (centres undefined)	.	.	?	.	i	.
CCOc1ccc(/C=C/C2=Cc3c(sc(NC(=O)CSc4n[nH]c(N)n4)c3C#N)C(C)(C)C2)cc1	16µM*	134%	?	6	16µM*	6.5µM*
c1ccc(-c2ccc3c(c2)c2c4n3CCN=C4CCC2)cc1	?	-1%	10µM*	0	?	8.2µM*
Cc1ccc2c(c1)c(=O)c1ccccc1n2CCCC(=O)Nc1ccc(C)c(C)c1	.	.	i	.	?	.
NC(Cc1ccc(C(F)(F)F)cc1)c1csc(Nc2ccc(C(=O)c3ccccc3)cc2)n1 (centres undefined)	.	.	23µM*	.	?	.
COc1ccc(S(=O)(=O)N2CCCC2CNC(=O)C(=O)NCc2ccccc2)cc1 (centres undefined)	-51%	0%	?	2	?	-30%
COC(=O)C1=C(COc2ccc(C=O)cc2OC)NC(=O)NC1c1cc(C)ccc1C (centres undefined)	0%	-2%	21µM*	7	?	12%
COc1cc(NS(=O)(=O)c2cc(NC(C)=O)ccc2OC)c(OC)cc1NC(=O)c1ccccc1	-9%	0%	i	3	i	-5%
COc1cccc(NC(=O)CSc2nc3ncc(Br)cc3[nH]2)c1	-10%	-6%	i	-8	i	8%
O=C(Cn1nc(-c2ccccc2)ccc1=O)NCCN1CCN(Cc2ccccc2)CC1	-11%	3%	i	6	i	-5%
SMILES	SW480 rerep	ASM inhibitor	KB-V1 cytotox	Giardia kill	KB-3-1 tox	MCF10A rereplic
O=C(Nc1ccc(Cl)c(C(F)(F)F)c1)c1ccncc1	-1%	-3%	?	4	i	0%
COc1ccc(C2CC(c3ccccc3OC(C)=O)=NN2C(=O)/C=C/c2ccccc2)cc1 (centres undefined)	1%	-8%	i	-13	i	9%
CC(=O)C(N=Nc1ccccc1)(Sc1nnc(-c2ccccc2)n1-c1ccccc1)C(C)=O	?	-1%	12µM*	-2	?	8%
CCn1c(COc2ccccc2C)nnc1SCC(=O)Nc1ccc2c(c1)OCCO2	-9%	2%	4.6µM*	-8	i	?
COc1cc(C(=O)NNC(=S)NC(=O)c2ccc(F)cc2)cc(OC)c1OC	?	4%	?	-6	i	23µM*
CC(=O)c1c(C)[nH]c(C(=O)OCC(=O)NCc2cccs2)c1C	-6%	0%	13µM*	14	?	7%
COc1cc(C(=O)CCN2CCC(c3ccccc3)C2)cc(OC)c1OC (centres undefined)	?	2%	i	1	i	3.7µM*
COCCCNCCOCCOc1ccc(Cl)cc1C(C)(C)C	?	-2%	18µM*	2	i	18µM*
CC(C)OCCCNC(=O)c1cccc(NC(=O)c2ccccc2)c1	-1%	0%	16µM*	11	i	2%
Cc1cc(C)cc(NC(=O)CC23CC4CC(C2)CC(n2nnc(C)n2)(C4)C3)c1	-1%	-1%	i	-11	i	?
CCOc1ccc(C(C)=O)cc1CSC(=N)N	-4%	3%	i	7	i	-16%
O=C(N/N=C/C(Br)=C/c1ccccc1)c1cnccn1	3.3µM*	-1%	i	-2	i	16µM*
Cc1ccc2cc(CN(CCN3CCOCC3)Cc3nnnn3Cc3ccco3)c(=O)[nH]c2c1C	-5%	2%	i	13	i	-3%
C[C@@]12C(=O)Nc3cc(Cl)ccc3C(=O)N1[C@H]1c3cc(Br)ccc3OC[C@@H]1[C@@H]2c1ccccc1	?	-17%	i	-14	i	?
CCOc1ccc(C(=O)NCC(c2ccco2)S(=O)(=O)c2cccs2)cc1 (centres undefined)	.	.	i	.	i	.
O=C(/C=C/c1ccco1)Nc1ccc2nn(-c3ccccc3)nc2c1	3%	-2%	i	13	i	7.3µM*
CC(=O)c1cccc(NC(=O)c2nc(-c3ccc(C)cc3)n3c2CCCCC3)c1	.	.	i	.	i	.
Cc1[nH]nc2c1C(c1ccc(-c3ccc(Cl)cc3)o1)C(C#N)=C(N)O2 (centres undefined)	?	-22%	?	-14	?	?
Cc1[nH]c2ccccc2c1/C=N/n1cnnc1	0%	-2%	i	-17	i	-7%
CC1CCCN(Cc2c(O)ccc3c(=O)c(-c4nc5ccccc5s4)c(N)oc23)C1 (centres undefined)	?	-7%	?	5	?	21µM*
COc1ccc(CNC(=O)c2cccn2-c2nnc(N3CCCCC3)s2)c(OC)c1	.	.	i	.	i	.

Bioassay records deposited in PubChem by National Center for Advancing Translational Sciences (NCATS).
